Results published in PubChem BioAssay (EPA / NIEHS).
Inconclusive results are not listed. Activity calls are given as the source filed them. Rule for the calls, unless noted: active = hit-call score of the fitted dose curve at least 0.9, where 1 is the maximum; inactive = score below 0.9.

Legend:
[1] = biological target: Cellular tumor antigen p53 (Homo sapiens) (UniProt P04637); assay: TOX21_p53_BLA_p2_ratio: Tox21 HCT-116 p53 Agonism Beta-lactamase Assay, Ratio, Phase 2 (AID 2283592; active = hit-call score of the fitted dose curve at least 0.9, where 1 is the maximum)
Chain of Cellular tumor antigen p53 (Homo sapiens) (P04637 whole entry, looked up): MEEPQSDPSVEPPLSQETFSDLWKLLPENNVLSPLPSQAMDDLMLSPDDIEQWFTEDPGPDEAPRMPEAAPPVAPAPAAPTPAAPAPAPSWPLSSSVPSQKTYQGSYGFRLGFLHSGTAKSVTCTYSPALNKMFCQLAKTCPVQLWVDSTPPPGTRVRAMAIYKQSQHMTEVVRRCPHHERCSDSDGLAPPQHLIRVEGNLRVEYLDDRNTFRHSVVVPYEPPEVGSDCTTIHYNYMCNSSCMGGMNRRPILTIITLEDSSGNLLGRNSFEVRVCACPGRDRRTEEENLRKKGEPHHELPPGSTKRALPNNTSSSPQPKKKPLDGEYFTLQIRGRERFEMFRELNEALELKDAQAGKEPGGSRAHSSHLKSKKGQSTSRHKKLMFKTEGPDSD
How it was run: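 HCT116 p53-bla; 4000 cells/well; 5 h pre-incubation; cpd in DMSO, 217-fold dilution; 16 h 37C/5% CO2; CCF4-AM 2 h RT; Ex 405, Em 460/530 ratio; DMSO = baseline; positive fitting direction.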

[2] = TOX21_p53_BLA_p3_viability: Viability Assessment in the Tox21 HCT-116 p53 Agonism Beta-lactamase Assay, Phase 3 (AID 2283593; active = hit-call score of the fitted dose curve at least 0.9, where 1 is the maximum;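 note: cells exposed to compound for 16 h before reading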)
How it was run: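 Cellular ATP was quantified by CellTiter-Glo luminescence, read after 30 min at room temperature. Beforehand, HCT116 cells (4000/well) received compound 5 h post-seeding, 217-fold diluted from DMSO, then incubated 16 h at 37C.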

[3] = biological target: Cellular tumor antigen p53 (Homo sapiens) (UniProt P04637); assay: TOX21_p53_BLA_p3_ratio: Tox21 HCT-116 p53 Agonism Beta-lactamase Assay, Ratio, Phase 3 (AID 2283596; active = hit-call score of the fitted dose curve at least 0.9, where 1 is the maximum)
How it was run: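 HCT116 p53-bla cells (4000/well) given compound in DMSO (217-fold dilution) after 5 h, incubated 16 h at 37C. CCF4-AM substrate 2 h at room temperature; 460/530 nm emission ratio, gain fitted against DMSO.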

[4] = TOX21_p53_BLA_p4_viability: Viability Assessment in the Tox21 HCT-116 p53 Agonism Beta-lactamase Assay, Phase 4 (AID 2283597; active = hit-call score of the fitted dose curve at least 0.9, where 1 is the maximum;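 note: hits lower the luminescence signal meaning cytotoxicity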)
How it was run: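 Cells plated, 5 h pre-incubation; DMSO compounds pinned (217-fold dilution); 16 h, 37C/5% CO2; CCF4-AM 2 h RT; CellTiter-Glo 30 min RT; luminescence read.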

[5] = biological target: Cellular tumor antigen p53 (Homo sapiens) (UniProt P04637); assay: TOX21_p53_BLA_p5_ratio: Tox21 HCT-116 p53 Agonism Beta-lactamase Assay, Ratio, Phase 5 (AID 2283599; active = hit-call score of the fitted dose curve at least 0.9, where 1 is the maximum)
How it was run: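 Beta-lactamase reporter ratio (blue 460 nm over green 530 nm, 405 nm excitation) after 2 h CCF4-AM loading, in HCT-116 cells exposed 16 h at 37 C to compounds pinned at 217-fold dilution. Increases relative to DMSO baseline scored.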

[6] = TOX21_p53_BLA_p5_viability: Viability Assessment in the Tox21 HCT-116 p53 Agonism Beta-lactamase Assay, Phase 5 (AID 2283600; active = hit-call score of the fitted dose curve at least 0.9, where 1 is the maximum)
How it was run: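 4000 cells/well; 5 h pre-incubation; DMSO compounds pin-transferred, 217-fold dilution; 16 h, 37C/5% CO2; CCF4-AM 2 h RT; CellTiter-Glo 30 min RT; luminescence.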

[7] = biological target: Cellular tumor antigen p53 (Homo sapiens) (UniProt P04637); assay: TOX21_p53_BLA_p4_ratio: Tox21 HCT-116 p53 Agonism Beta-lactamase Assay, Ratio, Phase 4 (AID 2283601; active = hit-call score of the fitted dose curve at least 0.9, where 1 is the maximum)
How it was run: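 Signal is the blue/green (460nm/530nm) ratio of cleaved versus uncleaved CCF4-AM substrate, read after 2 h substrate loading. Cells were HCT116 carrying the p53-responsive beta-lactamase reporter, dosed 16 h at 37C, 5% CO2; CellTiter-Glo measured in parallel.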

[8] = CCTE_Harrill_HTTr_Viability_MCF7: CCTE's 6-hour Cell Viability Assessment for the High-Throughput Transcriptomics (HTTr) Platform, in MCF-7 cells cultured in DMEM + 10% fetal bovine serum, Harrill Lab (AID 2284010)
How it was run: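 Viability measured through PI dye exclusion by high-content imaging at 6 h post-dosing.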

[9] = CCTE_Harrill_HTTr_Apoptosis_MCF7: CCTE's 6-hour Apoptosis Assessment for the High-Throughput Transcriptomics (HTTr) Platform, in MCF-7 cells cultured in DMEM + 10% fetal bovine serum, Harrill Lab (AID 2284011)
How it was run: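 MCF-7 (DMEM + 10% FBS), 384-well; 8-pt dilution series, 6 h chemical exposure; caspase-3/7 activation via CellEvent Caspase 3/7 Green, HCI; bidirectional fit vs DMSO.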

[10] = CCTE_Shafer_MEA_dev_per_burst_spike_percent: CCTE's Neural Network Formation Assay for Percent of Spikes in a Burst, Shafer Lab (AID 2284032)
How it was run: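 Rat primary cortical neurons on 16-electrode MEA wells, dosed from plating day 0 for 12 days with renewal on DIV 5 and 9; spikes-in-bursts percentage averaged over bursting electrodes, collapsed as AUC across days 5, 7, 9, 12; loss direction versus DMSO.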

[11] = CCTE_Shafer_MEA_dev_active_electrodes_number: CCTE's Neural Network Formation Assay for Number of Active Electrodes, Shafer Lab (AID 2284040; active = hit-call score of the fitted dose curve at least 0.9, where 1 is the maximum)
How it was run: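 Rat cortical primary cultures, 1.5 x 10^5 cells/well, PEI-coated MEA, laminin drop. Continuous exposure DIV 0–12; full media/compound change DIV 5, 9. Readout: electrodes with mean firing ≥5 spikes/min; AUC across days; loss vs DMSO.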

[12] = CCTE_Shafer_MEA_dev_burst_rate: CCTE's Neural Network Formation Assay for Burst Rate, Shafer Lab (AID 2284042)
How it was run: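 Exposure ran continuously over 12 days of network development in rat cortical cultures, with compound refreshed during full media changes on DIV 5 and 9. Single-electrode bursts per recording time, well-mean over active electrodes, trapezoidal AUC across days 5–12, fitted downward relative to DMSO.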

[13] = CCTE_Shafer_MEA_dev_bursting_electrodes_number: CCTE's Neural Network Formation Assay for Number of Bursting Electrodes, Shafer Lab (AID 2284043; active = hit-call score of the fitted dose curve at least 0.9, where 1 is the maximum)
How it was run: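 Read-out is the per-well number of electrodes bursting at least once every 2 minutes, recorded on days 5, 7, 9 and 12 and collapsed by trapezoidal area under the curve. Cultures were primary rat cortical neurons on MEA plates, treated continuously from plating.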

[14] = CCTE_Shafer_MEA_dev_burst_duration_mean: CCTE's Neural Network Formation Assay for Mean Burst Duration, Shafer Lab (AID 2284045)
How it was run: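 Read-out: average first-to-last-spike interval within single-electrode bursts, averaged over bursting electrodes per well, then summarised as area under the curve across days 5, 7, 9 and 12. Developing rat cortical networks were exposed from day 0.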

[15] = CCTE_Shafer_MEA_dev_interburst_interval_mean: CCTE's Neural Network Formation Assay for Mean Interburst Interval, Shafer Lab (AID 2284046);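 note: well-mean interburst interval of bursting electrodes as AUC over four recording days; curve fitted for decrease in interburst interval relative to DMSO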
How it was run: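 Primary rat cortical neurons on PEI-coated 48-well MEA plates (laminin added with cells at plating) (16 electrodes/well), exposed from plating day 0 with renewal at DIV 5 and 9. Mean inter-burst interval averaged over bursting electrodes, AUC across days 5, 7, 9, 12; DMSO baseline.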

[16] = CCTE_Shafer_MEA_dev_inter_network_spike_interval_mean: CCTE's Neural Network Formation Assay for Mean Inter-network Spike Interval, Shafer Lab (AID 2284047)
How it was run: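 Mean time between consecutive network-spike peaks, recorded extracellularly (adaptive spike detection) on DIV 5, 7, 9 and 12, summarized as trapezoidal AUC. Rat cortical cultures on MEAs dosed continuously days 0–12, re-dosed at feeds; loss-of-signal fit relative to DMSO.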

[17] = CCTE_Shafer_MEA_dev_network_spike_number: CCTE's Neural Network Formation Assay for Number of Network Spikes, Shafer Lab (AID 2284048);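 note: synchronized bursts across electrodes counted on days 5 7 9 12 and integrated as AUC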
How it was run: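 Developing networks of primary rat cortical neurons are treated over 12 days starting at plating, with media and compound fully replaced on DIV 5 and 9. Network spike counts from four recording days are integrated as trapezoidal AUC.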

[18] = CCTE_Shafer_MEA_dev_network_spike_peak: CCTE's Neural Network Formation Assay for Mean Number of Electrodes in Network Spike, Shafer Lab (AID 2284049)
How it was run: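 Rat cortical primary culture, 1.5 x 10^5 cells/well, 48-well MEA (16 electrodes/well). Dosing day 0 through DIV 12, full media/compound exchange DIV 5, 9. AxIS adaptive spike detection; AUC over days 5/7/9/12; loss-of-signal vs DMSO.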

[19] = CCTE_Shafer_MEA_dev_spike_duration_mean: CCTE's Neural Network Formation Assay for Mean Spike Duration, Shafer Lab (AID 2284051);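 note: mean network spike duration pooled as area under curve over DIV 5 to 12 recordings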
How it was run: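 Spontaneous activity was recorded on days 5, 7, 9 and 12 from rat cortical cultures grown on microelectrode arrays and dosed continuously from day 0, with media and compound renewed after the DIV 5 and 9 recordings. Network-spike duration was collapsed by area under the curve.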

[20] = CCTE_Shafer_MEA_dev_network_spike_duration_std: CCTE's Neural Network Formation Assay for Standard Deviation of Network Spike Duration, Shafer Lab (AID 2284052);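 note: hits are decreases in network spike duration SD versus DMSO vehicle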
How it was run: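 Network spike duration variability was collapsed across recordings on days 5, 7, 9 and 12 by trapezoidal area-under-curve and fitted downward against DMSO. Cultures were rat cortical neurons on PEI-coated MEA plates, dosed continuously from plating, refed with compound DIV 5/9.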

[21] = CCTE_Shafer_MEA_dev_per_network_spike_spike_number_mean: CCTE's Neural Network Formation Assay for Mean Number of Spikes in a Network Spike, Shafer Lab (AID 2284053)
How it was run: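 Mean spike count within each network spike, taken in a 0.05 s window at its peak, was recorded on days 5, 7, 9 and 12 and integrated as trapezoidal area under the curve. Rat cortical cultures on MEA plates received continuous compound from day 0, refreshed at medium changes on DIV 5 and 9.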

[22] = CCTE_Shafer_MEA_dev_per_network_spike_spike_percent: CCTE's Neural Network Formation Assay for Percent of Spikes in a Network Spike, Shafer Lab (AID 2284054)
How it was run: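 Rat primary cortical cultures, 1.5 x 10^5 cells/well on MEA. Continuous compound exposure d0–12, medium/compound renewed DIV 5, 9. Network-spike spike % (0.05 s peak window), AUC over 4 recordings, DMSO baseline.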

[23] = UKN5_HCS_SBAD2_cell_viability: Viability Assessment in the University of Konstanz (UKN) Leist Lab Neurite Outgrowth Assay in human iPSC-derived immature Dorsal Root Ganglia Neurons (UKN5) (AID 2284056)
How it was run: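 iPSC-derived immature peripheral neurons (SBAD2) seeded on Matrigel with CHIR99021, SU5402 and DAPT, dosed 1 h later for 24 h. Viability from Hoechst H-33342 and calcein-AM live staining, high-content imaging; bidirectional fit versus DMSO.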

[24] = CCTE_Shafer_MEA_dev_LDH: CCTE's Lactate Dehydrogenase Assay for Cytotoxicity in the Neural Network Formation Assay, Shafer Lab (AID 2284068; active = hit-call score of the fitted dose curve at least 0.9, where 1 is the maximum;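 note: exposure for twelve days from plating with re-dosing on DIV 5 and 9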)
How it was run: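 Primary rat cortical neurons were cultured on PEI-coated MEA plates and exposed from plating through day 12, with compound renewed at medium changes on DIV 5 and 9. LDH activity was read spectrophotometrically; loss of signal versus DMSO indicates reduced viability.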

[25] = UKN5_HCS_SBAD2_neurite_outgrowth: University of Konstanz (UKN) Leist Lab Neurite Outgrowth Assay in human iPSC-derived immature Dorsal Root Ganglia Neurons (UKN5) (AID 2284070); conditions: actives raise or lower the signal
How it was run: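 SBAD2 neurons, 24 h compound treatment, calcein-AM neurite area via HCS imaging; DMSO baseline, gain or loss of signal.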

[26] = CCTE_Shafer_MEA_dev_AB: CCTE's Alamar Blue Assay for Cytotoxicity in the Neural Network Formation Assay, Shafer Lab (AID 2284083; active = hit-call score of the fitted dose curve at least 0.9, where 1 is the maximum;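 note: resazurin reduction fluorescence as viability of cultured neurons; twelve days of exposure from plating with re-dosing on DIV 5 and 9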)
How it was run: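 Resazurin fluorescence, relative to DMSO, gauges viability after twelve days of exposure that began at plating of rat cortical neurons (1.5 x 10^5 cells/well, 48-well MEA); treatment renewed with full medium exchange on DIV 5 and 9.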

[27] = CCTE_Shafer_MEA_dev_mutual_information_norm: CCTE's Neural Network Formation Assay for Mutual Information Normalization, Shafer Lab (AID 2284091)
How it was run: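 Developing rat cortical networks on 16-electrode MEA wells are treated throughout formation (DIV 0–12). Shared electrode information is recorded four times, converted to area-under-curve, and fitted for decreases against DMSO vehicle.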

[28] = CCTE_Shafer_MEA_dev_correlation_coefficient_mean: CCTE's Neural Network Formation Assay for Mean Correlation Coefficient, Shafer Lab (AID 2284093)
How it was run: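 Primary rat cortical neurons on PEI-coated 48-well MEA plates (16 electrodes/well) were exposed from plating day 0 through DIV12, with compound renewed at DIV5 and 9. Pairwise spike correlations were averaged per well; trapezoidal AUC across DIV5, 7, 9, 12.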

Measured: outcome

C[C@@H]1C[C@H]2[C@@H]3CCC4=CC(=O)C=C[C@]4(C)[C@@]3(F)[C@@H](O)C[C@]2(C)[C@@]1(O)C(=O)CO
inactive: [1] | [2] | [3] | [4] | [5] | [6] | [7] | [8] | [9] | [10] | [11] | [12] | [13] | [14] | [15] | [16] | [17] | [18] | [19] | [20] | [21] | [22] | [23] | [24] | [25] | [26] | [27] | [28]
